Results reported in the supplement of paper PMC11732987, “Enantioselective OTUD7B fragment discovery through chemoproteomics screening and high-throughput optimisation” (Communications Chemistry, 2025).

Tests used:
Experiment in all cases: log2 ratio of Biotin-Ahx-Ub-VS probe labelling (fragment/DMSO); higher = less target engagement (more negative = stronger competition), active = hit call of the paper (q ≤ 0.05, log2 ratio ≤ -1)
Conditions in all cases: compound concentration: 200 uM; treatment time: 3 h
USP34 = USP34 (UniProt Q70CQ2)
Chain of USP34 (Q70CQ2 whole entry, the tested form may be a part): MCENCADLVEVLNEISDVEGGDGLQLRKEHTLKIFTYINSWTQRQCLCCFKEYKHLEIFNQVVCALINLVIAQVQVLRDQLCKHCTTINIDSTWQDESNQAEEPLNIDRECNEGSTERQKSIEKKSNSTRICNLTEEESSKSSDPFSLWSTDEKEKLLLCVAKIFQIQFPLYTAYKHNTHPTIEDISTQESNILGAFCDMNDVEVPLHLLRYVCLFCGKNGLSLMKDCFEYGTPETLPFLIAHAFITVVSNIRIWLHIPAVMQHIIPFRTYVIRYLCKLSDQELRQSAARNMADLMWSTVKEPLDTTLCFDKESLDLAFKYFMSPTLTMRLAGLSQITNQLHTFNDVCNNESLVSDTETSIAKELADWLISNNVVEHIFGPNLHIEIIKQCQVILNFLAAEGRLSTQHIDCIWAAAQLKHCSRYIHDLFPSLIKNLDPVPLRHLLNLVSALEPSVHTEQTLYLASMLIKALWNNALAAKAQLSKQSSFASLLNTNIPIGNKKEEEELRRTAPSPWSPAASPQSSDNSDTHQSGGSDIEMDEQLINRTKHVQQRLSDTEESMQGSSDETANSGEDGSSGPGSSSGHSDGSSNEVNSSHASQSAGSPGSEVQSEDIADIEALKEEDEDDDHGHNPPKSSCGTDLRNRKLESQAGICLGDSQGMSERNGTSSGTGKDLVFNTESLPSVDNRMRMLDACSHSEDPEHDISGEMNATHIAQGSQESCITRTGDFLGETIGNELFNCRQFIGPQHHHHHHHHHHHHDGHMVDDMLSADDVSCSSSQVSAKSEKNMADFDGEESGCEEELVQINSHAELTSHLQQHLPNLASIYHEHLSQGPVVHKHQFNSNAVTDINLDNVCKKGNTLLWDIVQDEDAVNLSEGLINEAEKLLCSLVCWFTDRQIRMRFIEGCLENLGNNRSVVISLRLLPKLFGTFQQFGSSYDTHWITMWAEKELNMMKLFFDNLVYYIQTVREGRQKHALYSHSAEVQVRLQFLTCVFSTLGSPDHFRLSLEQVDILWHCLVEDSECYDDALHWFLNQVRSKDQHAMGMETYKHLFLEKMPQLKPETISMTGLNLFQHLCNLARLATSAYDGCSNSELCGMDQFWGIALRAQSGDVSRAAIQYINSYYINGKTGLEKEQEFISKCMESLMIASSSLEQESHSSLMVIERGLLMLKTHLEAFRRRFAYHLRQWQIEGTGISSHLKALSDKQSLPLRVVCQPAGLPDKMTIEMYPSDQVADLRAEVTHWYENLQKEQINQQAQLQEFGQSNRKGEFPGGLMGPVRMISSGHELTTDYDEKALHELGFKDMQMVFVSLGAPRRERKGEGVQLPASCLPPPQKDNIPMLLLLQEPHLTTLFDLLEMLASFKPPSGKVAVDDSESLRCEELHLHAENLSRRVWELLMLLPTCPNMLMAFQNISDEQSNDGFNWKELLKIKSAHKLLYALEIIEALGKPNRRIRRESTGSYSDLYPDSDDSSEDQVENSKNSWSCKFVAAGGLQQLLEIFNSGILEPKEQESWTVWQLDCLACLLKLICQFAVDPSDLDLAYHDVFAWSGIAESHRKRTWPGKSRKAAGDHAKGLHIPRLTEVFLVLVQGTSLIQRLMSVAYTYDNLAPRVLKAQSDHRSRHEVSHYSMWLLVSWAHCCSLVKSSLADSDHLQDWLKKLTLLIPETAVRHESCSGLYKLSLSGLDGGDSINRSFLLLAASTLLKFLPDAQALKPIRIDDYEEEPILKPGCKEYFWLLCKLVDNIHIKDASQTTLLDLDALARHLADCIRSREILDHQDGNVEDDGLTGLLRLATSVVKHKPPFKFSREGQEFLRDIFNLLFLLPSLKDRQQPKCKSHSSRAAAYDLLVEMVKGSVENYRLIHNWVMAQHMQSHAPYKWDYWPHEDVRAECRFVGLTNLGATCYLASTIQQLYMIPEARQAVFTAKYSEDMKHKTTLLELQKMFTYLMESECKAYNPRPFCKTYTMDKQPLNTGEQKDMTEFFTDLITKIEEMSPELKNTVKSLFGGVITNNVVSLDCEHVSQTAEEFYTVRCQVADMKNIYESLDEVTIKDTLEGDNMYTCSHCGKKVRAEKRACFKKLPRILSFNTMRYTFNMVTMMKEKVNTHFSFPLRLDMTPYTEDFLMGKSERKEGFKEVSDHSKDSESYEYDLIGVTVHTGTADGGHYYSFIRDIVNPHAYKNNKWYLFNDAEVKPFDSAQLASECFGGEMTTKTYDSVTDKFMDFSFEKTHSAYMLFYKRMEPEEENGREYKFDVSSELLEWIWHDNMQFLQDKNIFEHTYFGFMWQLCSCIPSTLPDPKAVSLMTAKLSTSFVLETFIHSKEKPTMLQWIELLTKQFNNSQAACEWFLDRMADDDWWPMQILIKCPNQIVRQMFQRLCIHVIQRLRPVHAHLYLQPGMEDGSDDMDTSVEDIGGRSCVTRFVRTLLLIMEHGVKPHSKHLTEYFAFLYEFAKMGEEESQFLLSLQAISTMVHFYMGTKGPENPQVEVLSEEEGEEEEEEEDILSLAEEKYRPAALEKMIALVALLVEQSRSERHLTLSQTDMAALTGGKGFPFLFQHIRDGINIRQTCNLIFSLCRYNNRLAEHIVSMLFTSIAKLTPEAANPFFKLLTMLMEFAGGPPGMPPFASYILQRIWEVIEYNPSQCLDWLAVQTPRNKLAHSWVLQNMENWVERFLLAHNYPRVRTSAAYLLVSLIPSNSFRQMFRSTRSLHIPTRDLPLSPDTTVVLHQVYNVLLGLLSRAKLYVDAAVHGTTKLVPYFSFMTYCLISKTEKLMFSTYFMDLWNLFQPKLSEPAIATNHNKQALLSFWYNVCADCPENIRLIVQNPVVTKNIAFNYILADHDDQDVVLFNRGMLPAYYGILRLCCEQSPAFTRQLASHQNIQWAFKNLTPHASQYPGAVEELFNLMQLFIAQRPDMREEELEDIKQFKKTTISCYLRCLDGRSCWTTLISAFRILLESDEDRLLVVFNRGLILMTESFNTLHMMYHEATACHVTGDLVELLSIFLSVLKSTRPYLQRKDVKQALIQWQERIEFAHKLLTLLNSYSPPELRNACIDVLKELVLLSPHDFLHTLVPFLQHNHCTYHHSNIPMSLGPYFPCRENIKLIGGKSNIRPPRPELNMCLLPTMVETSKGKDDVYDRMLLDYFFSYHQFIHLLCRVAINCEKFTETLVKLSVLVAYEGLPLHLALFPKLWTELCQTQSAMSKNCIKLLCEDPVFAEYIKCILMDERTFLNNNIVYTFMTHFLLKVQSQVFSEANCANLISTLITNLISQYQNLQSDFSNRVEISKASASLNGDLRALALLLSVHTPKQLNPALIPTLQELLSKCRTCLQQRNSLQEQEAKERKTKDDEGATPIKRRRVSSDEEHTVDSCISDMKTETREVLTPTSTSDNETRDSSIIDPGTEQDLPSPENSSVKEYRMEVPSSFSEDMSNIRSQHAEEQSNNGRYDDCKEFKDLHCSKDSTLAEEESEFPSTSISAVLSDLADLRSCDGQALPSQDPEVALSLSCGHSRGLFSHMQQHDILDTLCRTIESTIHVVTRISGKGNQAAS
Method in brief: (§1)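 Each value is an average log2 ratio of fragment to vehicle, tested by unpaired t-test. The underlying Spectronaut label-free quantities were global-median-normalised, and only proteins with ≥2 unique peptides were included. Triplicate HEK293T lysate samples (495 µg) were exposed to fragment at 200 µM or vehicle for 3 h, then to Biotin-Ahx-Ub-VS at 0.5 µM final for 1 h, before NeutrAvidin enrichment of labelled DUBs, LysC and trypsin digestion, and diaPASEF LC-MS/MS.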

USP36 = target: T1, USP36 (UniProt Q9P275)
T1 sequence (whole entry): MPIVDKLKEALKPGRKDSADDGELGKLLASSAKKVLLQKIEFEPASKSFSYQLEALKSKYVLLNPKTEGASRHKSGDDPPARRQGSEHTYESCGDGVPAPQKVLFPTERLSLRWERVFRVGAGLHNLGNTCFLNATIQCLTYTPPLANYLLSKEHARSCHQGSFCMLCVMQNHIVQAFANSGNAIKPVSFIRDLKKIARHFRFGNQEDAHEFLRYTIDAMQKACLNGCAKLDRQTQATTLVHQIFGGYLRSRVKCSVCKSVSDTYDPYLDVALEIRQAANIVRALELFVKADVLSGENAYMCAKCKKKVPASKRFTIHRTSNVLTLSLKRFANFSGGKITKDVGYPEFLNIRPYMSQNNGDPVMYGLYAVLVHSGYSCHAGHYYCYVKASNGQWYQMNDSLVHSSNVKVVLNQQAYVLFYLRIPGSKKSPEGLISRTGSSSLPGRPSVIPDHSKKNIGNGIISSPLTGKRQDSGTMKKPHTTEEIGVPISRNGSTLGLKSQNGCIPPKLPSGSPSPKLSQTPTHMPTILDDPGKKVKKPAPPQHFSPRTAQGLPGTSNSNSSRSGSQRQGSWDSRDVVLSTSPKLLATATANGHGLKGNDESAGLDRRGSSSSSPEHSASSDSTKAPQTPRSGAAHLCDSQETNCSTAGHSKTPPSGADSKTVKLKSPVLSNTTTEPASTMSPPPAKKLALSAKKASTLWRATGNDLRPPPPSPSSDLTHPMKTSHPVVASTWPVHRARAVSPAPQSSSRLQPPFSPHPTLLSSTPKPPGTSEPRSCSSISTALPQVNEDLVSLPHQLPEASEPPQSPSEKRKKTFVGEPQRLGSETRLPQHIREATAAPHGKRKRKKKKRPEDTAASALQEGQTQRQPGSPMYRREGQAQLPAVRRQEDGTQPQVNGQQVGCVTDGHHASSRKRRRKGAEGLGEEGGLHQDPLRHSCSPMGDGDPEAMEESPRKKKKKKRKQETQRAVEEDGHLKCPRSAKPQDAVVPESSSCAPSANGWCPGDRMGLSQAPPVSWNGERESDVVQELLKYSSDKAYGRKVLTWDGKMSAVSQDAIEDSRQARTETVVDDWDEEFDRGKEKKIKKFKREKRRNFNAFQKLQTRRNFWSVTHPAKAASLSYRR
Method in brief: as §1

USP38 = target: T2, USP38 (UniProt Q8NB14)
T2 sequence (whole entry): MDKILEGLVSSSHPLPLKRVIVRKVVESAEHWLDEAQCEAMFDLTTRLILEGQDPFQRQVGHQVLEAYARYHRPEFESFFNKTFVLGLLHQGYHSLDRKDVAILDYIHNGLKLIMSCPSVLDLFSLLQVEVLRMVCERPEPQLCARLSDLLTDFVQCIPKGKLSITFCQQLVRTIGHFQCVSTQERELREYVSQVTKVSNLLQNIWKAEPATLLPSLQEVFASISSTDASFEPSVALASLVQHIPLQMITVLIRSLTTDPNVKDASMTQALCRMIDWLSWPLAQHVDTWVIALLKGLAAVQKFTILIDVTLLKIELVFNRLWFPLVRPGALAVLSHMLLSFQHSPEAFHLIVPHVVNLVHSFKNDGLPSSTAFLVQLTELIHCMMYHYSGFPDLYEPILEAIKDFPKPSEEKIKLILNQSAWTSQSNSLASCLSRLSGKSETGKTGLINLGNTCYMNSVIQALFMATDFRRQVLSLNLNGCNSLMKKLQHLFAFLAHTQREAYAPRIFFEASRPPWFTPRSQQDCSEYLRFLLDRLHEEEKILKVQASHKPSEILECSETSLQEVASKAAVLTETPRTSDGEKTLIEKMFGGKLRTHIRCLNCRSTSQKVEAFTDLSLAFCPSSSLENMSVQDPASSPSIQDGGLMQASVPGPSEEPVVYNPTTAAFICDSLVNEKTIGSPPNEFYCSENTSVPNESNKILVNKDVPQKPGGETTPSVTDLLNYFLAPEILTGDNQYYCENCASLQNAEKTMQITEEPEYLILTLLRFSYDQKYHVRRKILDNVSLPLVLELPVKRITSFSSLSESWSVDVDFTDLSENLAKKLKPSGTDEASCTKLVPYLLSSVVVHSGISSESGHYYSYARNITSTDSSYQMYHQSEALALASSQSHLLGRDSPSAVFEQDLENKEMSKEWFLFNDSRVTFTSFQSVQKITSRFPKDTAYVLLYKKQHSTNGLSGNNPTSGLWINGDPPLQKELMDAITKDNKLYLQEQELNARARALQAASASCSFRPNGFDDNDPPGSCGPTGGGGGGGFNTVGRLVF
Method in brief: as §1

USP39 = target: T3, USP39 (UniProt Q53GS9)
T3 sequence (whole entry): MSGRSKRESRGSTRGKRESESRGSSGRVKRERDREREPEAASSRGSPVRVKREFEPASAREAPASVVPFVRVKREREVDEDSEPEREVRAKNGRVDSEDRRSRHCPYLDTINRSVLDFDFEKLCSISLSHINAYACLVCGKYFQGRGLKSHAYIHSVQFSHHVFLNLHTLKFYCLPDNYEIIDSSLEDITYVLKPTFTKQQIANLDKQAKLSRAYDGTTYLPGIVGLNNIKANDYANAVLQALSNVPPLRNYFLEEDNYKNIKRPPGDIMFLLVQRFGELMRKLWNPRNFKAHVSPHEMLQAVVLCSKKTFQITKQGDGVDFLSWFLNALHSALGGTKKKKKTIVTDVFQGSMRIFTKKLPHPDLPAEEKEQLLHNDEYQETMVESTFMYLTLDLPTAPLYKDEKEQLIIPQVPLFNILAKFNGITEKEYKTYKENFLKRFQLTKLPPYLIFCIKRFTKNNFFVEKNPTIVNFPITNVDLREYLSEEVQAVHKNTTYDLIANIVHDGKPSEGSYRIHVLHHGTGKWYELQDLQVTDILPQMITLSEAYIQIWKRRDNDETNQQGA
Method in brief: as §1

USP4 = target: T4, USP4 (UniProt Q13107)
T4 sequence (whole entry): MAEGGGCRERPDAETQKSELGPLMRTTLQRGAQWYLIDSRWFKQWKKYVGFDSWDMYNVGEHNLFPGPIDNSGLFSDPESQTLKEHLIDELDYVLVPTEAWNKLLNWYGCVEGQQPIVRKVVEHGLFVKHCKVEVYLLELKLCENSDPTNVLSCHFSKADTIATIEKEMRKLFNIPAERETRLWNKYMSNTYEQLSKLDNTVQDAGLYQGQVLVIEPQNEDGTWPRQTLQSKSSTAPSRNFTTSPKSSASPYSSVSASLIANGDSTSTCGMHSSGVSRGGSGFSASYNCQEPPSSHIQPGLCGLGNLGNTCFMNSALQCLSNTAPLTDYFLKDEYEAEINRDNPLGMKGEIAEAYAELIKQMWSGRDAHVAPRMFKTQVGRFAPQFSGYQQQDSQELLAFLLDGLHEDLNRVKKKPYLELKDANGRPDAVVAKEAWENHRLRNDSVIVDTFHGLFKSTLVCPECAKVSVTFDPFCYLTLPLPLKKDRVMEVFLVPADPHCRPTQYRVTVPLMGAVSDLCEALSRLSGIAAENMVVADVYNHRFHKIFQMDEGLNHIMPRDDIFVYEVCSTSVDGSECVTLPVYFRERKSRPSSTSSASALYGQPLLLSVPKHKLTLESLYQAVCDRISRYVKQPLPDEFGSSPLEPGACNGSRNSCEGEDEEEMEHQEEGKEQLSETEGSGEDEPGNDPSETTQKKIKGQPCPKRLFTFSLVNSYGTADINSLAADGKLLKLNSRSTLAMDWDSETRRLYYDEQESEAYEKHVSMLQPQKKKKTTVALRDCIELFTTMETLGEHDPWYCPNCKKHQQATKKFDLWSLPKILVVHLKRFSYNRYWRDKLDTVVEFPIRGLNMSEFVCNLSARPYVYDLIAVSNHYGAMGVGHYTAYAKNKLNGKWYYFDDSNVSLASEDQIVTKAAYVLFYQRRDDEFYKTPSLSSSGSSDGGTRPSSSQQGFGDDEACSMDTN
Method in brief: as §1

Measured: log2 ratio of Biotin-Ahx-Ub-VS probe labelling

CC1CN(c2ccc(NC(=O)CCl)cc2)CC(C)O1 (stereo not given)
inactive: USP34 -0.087 | USP36 -0.162 | USP38 0.0369 | USP39 0.216 | USP4 -0.104
